Our source for the inhibition values is ChEMBL document CHEMBL1961873, “Compounds: GSK PKIS; Assays: Nanosyn kinase panel” (2012).

The target in test [1] is T1, Serine/threonine-protein kinase D2 (Homo sapiens) (UniProt Q9BZL6).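 Note: mean value of PRKD2 inhibition, from the GSK PKIS screening panel.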
T1 sequence (whole entry): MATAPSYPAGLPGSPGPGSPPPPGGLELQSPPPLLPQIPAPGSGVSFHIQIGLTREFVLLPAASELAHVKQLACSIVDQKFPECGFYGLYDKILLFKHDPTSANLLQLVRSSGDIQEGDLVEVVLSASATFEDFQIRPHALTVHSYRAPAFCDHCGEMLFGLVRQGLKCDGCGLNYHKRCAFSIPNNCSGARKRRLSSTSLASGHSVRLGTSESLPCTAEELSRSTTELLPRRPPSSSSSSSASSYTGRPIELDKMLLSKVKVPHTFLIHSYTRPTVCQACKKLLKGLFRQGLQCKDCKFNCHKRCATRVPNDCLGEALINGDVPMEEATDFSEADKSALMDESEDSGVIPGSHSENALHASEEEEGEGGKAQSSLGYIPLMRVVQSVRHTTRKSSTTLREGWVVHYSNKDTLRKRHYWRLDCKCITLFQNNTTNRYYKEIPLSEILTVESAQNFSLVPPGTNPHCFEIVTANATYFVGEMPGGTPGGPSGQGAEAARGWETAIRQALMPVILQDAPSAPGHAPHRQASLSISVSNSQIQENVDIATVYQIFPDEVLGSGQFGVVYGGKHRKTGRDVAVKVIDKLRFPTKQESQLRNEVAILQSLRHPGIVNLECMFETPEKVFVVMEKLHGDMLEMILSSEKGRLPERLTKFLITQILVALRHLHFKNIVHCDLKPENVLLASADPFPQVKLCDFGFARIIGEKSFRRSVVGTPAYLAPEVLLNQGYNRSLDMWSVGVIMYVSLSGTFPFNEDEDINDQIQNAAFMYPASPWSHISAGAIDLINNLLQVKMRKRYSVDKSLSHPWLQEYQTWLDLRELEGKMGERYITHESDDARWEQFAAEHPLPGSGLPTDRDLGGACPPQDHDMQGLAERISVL
To be noted: at 1 µM.

Test [2] addresses T2, Serine/threonine-protein kinase D3 (Homo sapiens) (UniProt O94806).
T2 sequence (whole entry): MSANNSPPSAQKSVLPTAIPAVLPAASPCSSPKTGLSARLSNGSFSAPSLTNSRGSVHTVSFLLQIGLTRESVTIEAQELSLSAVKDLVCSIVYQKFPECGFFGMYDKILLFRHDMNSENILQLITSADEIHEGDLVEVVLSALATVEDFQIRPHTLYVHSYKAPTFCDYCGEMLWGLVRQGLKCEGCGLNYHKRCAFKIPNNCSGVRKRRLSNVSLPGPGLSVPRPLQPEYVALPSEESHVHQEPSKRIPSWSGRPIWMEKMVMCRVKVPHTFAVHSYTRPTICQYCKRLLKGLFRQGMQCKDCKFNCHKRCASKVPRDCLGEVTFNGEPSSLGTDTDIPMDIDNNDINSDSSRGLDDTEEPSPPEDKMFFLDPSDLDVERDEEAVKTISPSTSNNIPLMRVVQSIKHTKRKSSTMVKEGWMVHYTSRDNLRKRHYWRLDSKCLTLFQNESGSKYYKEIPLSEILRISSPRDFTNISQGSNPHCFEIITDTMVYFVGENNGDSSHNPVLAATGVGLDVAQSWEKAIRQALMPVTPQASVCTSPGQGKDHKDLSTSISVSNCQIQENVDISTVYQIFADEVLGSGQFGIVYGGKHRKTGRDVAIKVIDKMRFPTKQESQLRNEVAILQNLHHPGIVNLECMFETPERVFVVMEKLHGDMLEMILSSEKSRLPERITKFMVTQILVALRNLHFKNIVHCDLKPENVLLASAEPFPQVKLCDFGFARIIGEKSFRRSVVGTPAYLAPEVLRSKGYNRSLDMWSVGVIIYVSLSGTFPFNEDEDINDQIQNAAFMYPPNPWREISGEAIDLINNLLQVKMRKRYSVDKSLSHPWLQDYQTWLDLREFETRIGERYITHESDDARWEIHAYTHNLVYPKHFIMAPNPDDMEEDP
To be noted: at 0.1 µM.

The target in test [3] is T2, Serine/threonine-protein kinase D3 (Homo sapiens). To be noted: at 1 µM.
For test [4], the target named is T3, cGMP-dependent protein kinase 1 (Homo sapiens) (UniProt Q13976).
T3 sequence (whole entry): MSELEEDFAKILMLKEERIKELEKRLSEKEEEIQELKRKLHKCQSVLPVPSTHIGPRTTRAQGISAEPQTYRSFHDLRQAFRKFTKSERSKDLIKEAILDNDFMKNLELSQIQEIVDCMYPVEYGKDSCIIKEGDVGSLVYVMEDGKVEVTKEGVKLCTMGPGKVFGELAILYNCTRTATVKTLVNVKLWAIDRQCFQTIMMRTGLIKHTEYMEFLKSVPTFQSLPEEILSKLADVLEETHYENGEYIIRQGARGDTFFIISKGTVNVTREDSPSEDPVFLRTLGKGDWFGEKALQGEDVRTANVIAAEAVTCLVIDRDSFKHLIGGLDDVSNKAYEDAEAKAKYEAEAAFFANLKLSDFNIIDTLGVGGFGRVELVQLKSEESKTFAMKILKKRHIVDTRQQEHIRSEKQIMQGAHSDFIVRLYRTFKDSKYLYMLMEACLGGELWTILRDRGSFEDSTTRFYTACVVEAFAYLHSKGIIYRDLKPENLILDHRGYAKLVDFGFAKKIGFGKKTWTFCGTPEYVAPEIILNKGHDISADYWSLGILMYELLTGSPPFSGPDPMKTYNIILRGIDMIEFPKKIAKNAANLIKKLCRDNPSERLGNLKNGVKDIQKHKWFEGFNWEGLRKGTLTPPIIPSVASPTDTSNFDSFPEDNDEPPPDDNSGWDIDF
To be noted: at 0.1 µM.

Test [5] addresses T3, cGMP-dependent protein kinase 1 (Homo sapiens). To be noted: at 1 µM.
Test [6] addresses T4, cGMP-dependent protein kinase 2 (Homo sapiens) (UniProt Q13237).
T4 sequence (whole entry): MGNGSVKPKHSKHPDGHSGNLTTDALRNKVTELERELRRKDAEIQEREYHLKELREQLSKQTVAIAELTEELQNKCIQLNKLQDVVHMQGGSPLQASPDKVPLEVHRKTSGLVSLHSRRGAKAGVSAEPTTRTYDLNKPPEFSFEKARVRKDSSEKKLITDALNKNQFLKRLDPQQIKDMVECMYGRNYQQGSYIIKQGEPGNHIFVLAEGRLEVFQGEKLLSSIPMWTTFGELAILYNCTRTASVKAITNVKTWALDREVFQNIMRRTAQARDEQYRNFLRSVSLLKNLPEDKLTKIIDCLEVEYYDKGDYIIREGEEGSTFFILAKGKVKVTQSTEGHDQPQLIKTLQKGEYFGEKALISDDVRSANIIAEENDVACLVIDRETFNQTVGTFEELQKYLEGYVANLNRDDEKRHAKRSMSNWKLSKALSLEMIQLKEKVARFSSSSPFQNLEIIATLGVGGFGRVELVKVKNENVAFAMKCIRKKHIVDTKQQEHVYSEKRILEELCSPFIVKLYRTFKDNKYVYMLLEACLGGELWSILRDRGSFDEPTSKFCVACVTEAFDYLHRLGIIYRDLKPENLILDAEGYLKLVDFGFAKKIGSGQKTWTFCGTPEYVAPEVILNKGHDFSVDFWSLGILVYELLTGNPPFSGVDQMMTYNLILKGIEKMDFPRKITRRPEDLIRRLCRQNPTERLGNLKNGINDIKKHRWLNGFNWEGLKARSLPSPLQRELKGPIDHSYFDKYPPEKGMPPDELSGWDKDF
Conditions: at 0.1 µM.

The target of test [7] is T4, cGMP-dependent protein kinase 2 (Homo sapiens). Conditions: at 1 µM.
Test [8] deals with T5, cAMP-dependent protein kinase catalytic subunit PRKX (Homo sapiens) (UniProt P51817).
T5 sequence (whole entry): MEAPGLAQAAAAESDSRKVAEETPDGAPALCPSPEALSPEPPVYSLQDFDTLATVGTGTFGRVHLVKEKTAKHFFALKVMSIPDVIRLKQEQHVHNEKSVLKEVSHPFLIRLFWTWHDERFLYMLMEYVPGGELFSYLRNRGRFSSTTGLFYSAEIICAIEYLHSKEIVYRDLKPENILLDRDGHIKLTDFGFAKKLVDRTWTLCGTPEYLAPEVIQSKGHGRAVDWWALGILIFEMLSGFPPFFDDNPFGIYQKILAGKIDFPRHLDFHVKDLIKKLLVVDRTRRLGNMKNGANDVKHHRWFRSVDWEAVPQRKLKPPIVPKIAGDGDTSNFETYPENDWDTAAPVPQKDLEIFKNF
To be noted: at 0.1 µM.

For test [9], the target named is T5, cAMP-dependent protein kinase catalytic subunit PRKX (Homo sapiens). Conditions: at 1 µM.
Test [10] addresses Rho-associated protein kinase 1 (Homo sapiens) (UniProt Q13464). Conditions: at 0.1 µM.
For test [11] the target is unchanged. Conditions: at 1 µM.
For test [12], the target named is Rho-associated protein kinase 2 (Homo sapiens) (UniProt O75116). To be noted: at 0.1 µM.
Rho-associated protein kinase 2 (Homo sapiens), sequence (O75116 whole entry, looked up): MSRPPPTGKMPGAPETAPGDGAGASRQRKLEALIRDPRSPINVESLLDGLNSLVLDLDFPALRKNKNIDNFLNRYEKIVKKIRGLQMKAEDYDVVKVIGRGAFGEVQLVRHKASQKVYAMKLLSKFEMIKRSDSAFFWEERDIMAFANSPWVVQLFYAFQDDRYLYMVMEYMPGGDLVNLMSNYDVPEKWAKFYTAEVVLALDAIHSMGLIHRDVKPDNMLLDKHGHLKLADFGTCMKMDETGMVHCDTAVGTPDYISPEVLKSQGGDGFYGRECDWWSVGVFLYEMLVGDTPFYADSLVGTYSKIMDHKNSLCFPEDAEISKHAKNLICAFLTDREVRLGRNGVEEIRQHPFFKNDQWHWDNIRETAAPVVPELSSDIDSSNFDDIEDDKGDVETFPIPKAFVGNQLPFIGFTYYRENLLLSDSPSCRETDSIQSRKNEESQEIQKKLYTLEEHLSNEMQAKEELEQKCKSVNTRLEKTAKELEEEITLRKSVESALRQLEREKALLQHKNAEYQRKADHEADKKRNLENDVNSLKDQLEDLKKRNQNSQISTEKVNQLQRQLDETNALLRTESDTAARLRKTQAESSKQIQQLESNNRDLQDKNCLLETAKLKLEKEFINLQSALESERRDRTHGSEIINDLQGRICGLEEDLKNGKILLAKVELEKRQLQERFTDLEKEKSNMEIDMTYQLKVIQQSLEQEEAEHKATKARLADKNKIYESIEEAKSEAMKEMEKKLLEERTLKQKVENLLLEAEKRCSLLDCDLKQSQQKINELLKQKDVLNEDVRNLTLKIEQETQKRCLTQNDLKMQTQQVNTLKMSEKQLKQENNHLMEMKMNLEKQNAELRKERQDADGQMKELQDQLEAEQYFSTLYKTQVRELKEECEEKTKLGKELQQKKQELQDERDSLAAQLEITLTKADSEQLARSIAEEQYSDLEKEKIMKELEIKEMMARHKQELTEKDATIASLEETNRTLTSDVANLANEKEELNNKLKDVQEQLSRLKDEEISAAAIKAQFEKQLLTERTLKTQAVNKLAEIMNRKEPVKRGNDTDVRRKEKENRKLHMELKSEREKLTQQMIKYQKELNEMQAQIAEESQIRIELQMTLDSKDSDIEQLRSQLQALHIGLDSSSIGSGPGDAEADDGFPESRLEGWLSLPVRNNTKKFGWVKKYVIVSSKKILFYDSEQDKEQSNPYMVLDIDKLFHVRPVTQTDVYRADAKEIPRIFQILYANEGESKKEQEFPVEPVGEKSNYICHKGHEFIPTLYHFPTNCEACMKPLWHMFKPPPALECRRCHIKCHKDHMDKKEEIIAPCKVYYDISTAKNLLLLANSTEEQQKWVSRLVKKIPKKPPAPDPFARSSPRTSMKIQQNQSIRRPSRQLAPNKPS
The target is the same in test [13]. To be noted: at 1 µM.
The target of test [14] is Ribosomal protein S6 kinase alpha-1 (Homo sapiens) (UniProt Q15418). To be noted: at 0.1 µM.
Ribosomal protein S6 kinase alpha-1 (Homo sapiens), sequence (Q15418 whole entry): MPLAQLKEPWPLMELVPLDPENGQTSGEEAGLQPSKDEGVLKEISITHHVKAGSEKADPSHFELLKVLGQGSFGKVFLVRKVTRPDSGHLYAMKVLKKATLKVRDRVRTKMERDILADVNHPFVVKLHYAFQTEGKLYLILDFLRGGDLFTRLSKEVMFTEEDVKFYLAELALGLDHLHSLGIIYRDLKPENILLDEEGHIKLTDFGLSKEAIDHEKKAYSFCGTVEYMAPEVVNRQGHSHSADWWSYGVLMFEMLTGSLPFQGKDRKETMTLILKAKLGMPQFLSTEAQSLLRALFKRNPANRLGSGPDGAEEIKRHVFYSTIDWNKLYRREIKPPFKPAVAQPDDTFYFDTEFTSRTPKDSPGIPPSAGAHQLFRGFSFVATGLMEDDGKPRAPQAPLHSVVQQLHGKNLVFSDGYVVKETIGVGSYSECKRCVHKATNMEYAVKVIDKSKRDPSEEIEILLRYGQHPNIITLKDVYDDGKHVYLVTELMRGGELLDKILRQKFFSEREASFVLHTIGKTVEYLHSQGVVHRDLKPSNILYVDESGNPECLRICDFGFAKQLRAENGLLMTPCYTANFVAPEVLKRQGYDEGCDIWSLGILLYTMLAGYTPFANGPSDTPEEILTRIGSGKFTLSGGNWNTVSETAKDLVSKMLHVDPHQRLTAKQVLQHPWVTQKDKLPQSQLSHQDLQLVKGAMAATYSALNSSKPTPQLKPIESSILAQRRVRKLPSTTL
Test [15] has the same target. Conditions: at 1 µM.
Test [16] has as its target Ribosomal protein S6 kinase alpha-3 (Homo sapiens) (UniProt P51812). Conditions: at 0.1 µM.
Test [17] shares this target. To be noted: at 1 µM.
Test [18] deals with Ribosomal protein S6 kinase alpha-2 (Homo sapiens) (UniProt Q15349). To be noted: at 0.1 µM.
Ribosomal protein S6 kinase alpha-2 (Homo sapiens), sequence (Q15349 whole entry): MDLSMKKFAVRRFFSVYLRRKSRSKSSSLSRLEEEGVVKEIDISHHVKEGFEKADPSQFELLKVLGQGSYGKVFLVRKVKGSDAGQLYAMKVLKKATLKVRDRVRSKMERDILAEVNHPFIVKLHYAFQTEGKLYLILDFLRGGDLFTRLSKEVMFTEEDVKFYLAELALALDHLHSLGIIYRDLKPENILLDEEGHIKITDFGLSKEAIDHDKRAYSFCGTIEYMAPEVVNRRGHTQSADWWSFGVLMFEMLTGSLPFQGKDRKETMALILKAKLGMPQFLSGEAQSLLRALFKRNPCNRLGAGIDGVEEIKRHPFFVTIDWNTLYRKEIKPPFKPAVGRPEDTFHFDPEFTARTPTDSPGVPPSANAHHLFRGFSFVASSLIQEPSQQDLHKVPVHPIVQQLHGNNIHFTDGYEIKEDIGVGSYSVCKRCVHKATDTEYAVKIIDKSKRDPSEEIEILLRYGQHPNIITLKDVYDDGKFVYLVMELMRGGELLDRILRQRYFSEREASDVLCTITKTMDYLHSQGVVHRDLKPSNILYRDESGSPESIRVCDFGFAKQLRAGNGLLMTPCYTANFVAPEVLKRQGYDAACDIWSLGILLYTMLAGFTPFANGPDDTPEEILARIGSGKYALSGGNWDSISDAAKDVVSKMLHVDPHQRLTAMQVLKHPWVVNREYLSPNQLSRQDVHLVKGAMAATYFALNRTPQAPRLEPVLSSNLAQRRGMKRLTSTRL
The target is the same in test [19]. Conditions: at 1 µM.
Test [20] concerns the target Ribosomal protein S6 kinase alpha-6 (Homo sapiens) (UniProt Q9UK32). To be noted: at 0.1 µM.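 Note: reported value is the mean inhibition of RSK4, from the GSK PKIS kinase inhibitor screen.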

Ribosomal protein S6 kinase alpha-3 (Homo sapiens), sequence (P51812 whole entry): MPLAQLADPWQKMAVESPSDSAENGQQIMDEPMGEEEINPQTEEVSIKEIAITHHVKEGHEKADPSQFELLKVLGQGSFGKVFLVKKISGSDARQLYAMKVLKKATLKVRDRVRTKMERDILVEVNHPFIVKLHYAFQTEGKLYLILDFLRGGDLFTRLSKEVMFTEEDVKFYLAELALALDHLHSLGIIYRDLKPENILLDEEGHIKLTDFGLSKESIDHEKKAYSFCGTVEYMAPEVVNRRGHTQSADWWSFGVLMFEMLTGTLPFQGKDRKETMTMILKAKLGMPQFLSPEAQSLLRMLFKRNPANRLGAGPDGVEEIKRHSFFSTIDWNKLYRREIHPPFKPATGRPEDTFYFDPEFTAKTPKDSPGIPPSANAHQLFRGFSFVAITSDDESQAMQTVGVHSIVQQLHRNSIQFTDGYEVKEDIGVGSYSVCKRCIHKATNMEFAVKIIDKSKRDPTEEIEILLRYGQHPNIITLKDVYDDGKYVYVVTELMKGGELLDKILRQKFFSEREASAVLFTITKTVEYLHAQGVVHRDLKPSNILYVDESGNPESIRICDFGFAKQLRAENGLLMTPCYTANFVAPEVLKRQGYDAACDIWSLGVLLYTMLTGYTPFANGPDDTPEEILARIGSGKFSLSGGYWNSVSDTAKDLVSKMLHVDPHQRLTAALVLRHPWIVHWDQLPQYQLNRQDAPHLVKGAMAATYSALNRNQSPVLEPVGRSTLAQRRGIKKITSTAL
Rho-associated protein kinase 1 (Homo sapiens), sequence (Q13464 2-1354 limits assumed): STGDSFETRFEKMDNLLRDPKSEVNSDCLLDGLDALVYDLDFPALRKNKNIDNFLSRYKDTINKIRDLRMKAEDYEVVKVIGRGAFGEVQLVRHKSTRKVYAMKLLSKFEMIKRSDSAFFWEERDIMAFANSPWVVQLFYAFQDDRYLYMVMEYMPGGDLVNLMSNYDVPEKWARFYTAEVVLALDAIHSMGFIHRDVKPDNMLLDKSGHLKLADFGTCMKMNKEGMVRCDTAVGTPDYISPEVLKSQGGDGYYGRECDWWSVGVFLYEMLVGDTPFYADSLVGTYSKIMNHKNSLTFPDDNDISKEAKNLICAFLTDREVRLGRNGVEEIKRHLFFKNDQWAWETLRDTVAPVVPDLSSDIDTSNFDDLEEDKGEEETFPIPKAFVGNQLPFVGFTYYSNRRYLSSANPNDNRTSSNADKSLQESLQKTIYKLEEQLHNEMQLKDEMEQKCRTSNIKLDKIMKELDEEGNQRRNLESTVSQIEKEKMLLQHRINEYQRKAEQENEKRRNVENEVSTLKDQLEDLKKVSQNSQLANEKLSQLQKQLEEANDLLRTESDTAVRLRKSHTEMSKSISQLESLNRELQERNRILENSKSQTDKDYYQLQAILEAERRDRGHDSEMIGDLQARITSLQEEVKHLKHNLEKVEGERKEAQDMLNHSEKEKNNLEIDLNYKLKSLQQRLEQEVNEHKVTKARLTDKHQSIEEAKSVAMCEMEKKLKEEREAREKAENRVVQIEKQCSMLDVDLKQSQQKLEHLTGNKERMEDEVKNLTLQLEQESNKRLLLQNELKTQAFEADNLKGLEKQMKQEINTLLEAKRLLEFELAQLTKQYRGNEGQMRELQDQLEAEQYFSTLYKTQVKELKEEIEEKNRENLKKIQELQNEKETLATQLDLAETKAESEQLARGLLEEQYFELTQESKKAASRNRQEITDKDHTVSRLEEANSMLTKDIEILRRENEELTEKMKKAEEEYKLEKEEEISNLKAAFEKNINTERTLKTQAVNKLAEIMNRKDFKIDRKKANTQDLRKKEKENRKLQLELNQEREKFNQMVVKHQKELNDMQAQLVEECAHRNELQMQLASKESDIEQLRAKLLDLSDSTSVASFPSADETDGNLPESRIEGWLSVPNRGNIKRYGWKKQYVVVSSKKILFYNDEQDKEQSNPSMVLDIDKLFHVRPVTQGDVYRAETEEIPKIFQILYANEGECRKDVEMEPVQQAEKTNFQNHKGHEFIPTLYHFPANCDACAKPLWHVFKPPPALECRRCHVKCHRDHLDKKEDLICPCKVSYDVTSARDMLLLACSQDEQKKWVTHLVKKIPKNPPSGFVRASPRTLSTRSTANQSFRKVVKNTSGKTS

As usually defined, the inhibition is the change of the read-out against control, counted positive when it falls. `Nc1ncnc2occ(-c3ccc(NC(=O)Nc4cc(C(F)(F)F)cc(C(F)(F)F)c4)cc3)c12`: the inhibition in [1] was 1.29%; in [2], 1.47%; in test [3], 1.15%; in test [4], 1.23%; in test [5], 1.54%; in test [6], 0.73%. Moreover, the inhibition in test [7] was 1.97%; in [8], -0.03%; in [9], -3.64%; in test [10] it was 6.3%; in test [11], 41.1%; in test [12], 20.3%. Moreover, the inhibition in test [13] is 71.6%; in test [14], 3.14%; in [15] it was 41.1%; in [16], 0.64%; in [17] it was 9.39%; in test [18] it was 6.07%. The inhibition in test [19] amounted to 38.8%; in [20] it was 0.65%.

Consider `Cc1nn(C)c2cc(N(C)c3ccnc(Nc4cccc(S(N)(=O)=O)c4)n3)ccc12`, for which the inhibition in test [1] stood at 4.2%; in test [2] it was 2.9%; in test [3] it was 3.56%; in [4] it was 4.25%; in [5] it was 6.59%; in test [6], 2.42%. Further, the inhibition in [7] was found to be 5.81%; in test [8], 2.89%; in [9] it was 5.35%; in [10] it was 1.17%; in test [11], 2.24%; in test [12], 2.09%. For the same compound, the inhibition in test [13] turned out to be 3.32%; in test [14], 1.77%; in test [15] it was 3.73%; in [16] it was 1.39%; in test [17], 6.38%; in test [18], 2.93%. In addition, the inhibition was 4.46% in test [19] and 2.03% in test [20].

`Cn1cc(C=C2C(=O)Nc3cccnc32)c2ccccc21`: the inhibition in test [1] was 9.92%; in [2], 3.79%; in [3], 10.3%; in [4], 1.8%; in [5] it was 3.04%; in test [6], 1.83%. Moreover, the inhibition stood at 3.03% in test [7]; 0.64% in test [8]; 0.1% in test [9]; 1.45% in test [10]; 5.28% in test [11]; 2.47% in test [12]. Besides, the inhibition in [13] was 8.3%; in test [14], 0.08%; in test [15], 5.16%; in test [18] it was 1.73%; in test [19], 7.9%; in test [20], 2.64%.

Take `Cc1ccc(NC(=O)c2ccnc(N3CCCC3)c2)cc1-c1ccc(C(=O)NCC2CC2)cc1`: the inhibition in test [1] was 9.48%; in test [2], 3.21%; in test [3], 10.1%; in test [4], 2.12%; in [5] it was 6.39%; in [6], 3.92%. For the same compound, the inhibition in [7] amounted to 6.54%; in test [8], 1.47%; in [9], 2.53%; in test [10], 10%; in test [11], 7.68%; in test [12], 5.19%. The inhibition in [13] worked out at 7.89%; in [14] it was 3.15%; in test [15], 5.01%; in test [16], 2.42%; in [17], 6.09%; in test [18], 3.89%. The results for the inhibition in [19] and in test [20] were 5.23% and 2.53%, respectively.
